Assay outcomes (PubChem BioAssay)
TDP1 cell noCPT = qHTS for Inhibitors of human tyrosyl-DNA phosphodiesterase 1 (TDP1): qHTS in cells in absence of CPT. DT40 Tdp1-/- hTDP1 cells, no CPT, ATP luminescence, 48 h. Potency, µM (top dose mostly 46.2 µM), actives largely listed as inhibitors. hit rate 15% among 420,000. AID 686978, 2013; also: nearly all actives have a fitted effect of over 55% in size
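Growth kinetics read by CellTiter-Glo luminescence after ≥48 hr at 37 °C. Cells: DT40 Tdp1-/- stably carrying human TDP1, 400 per well, compound exposure in the absence of CPT (DMSO vehicle).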
TDP1 cell CPT = growth inhibition of DT40 Tdp1-/-;hTDP1 cells with camptothecin (screen for TDP1 inhibitors); chicken DT40 Tdp1-/-;hTDP1 cells + 20 nM CPT, ATP luminescence, 48 h; hit rate 12% among 420,000; AID 686979; Potency, µM (top dose mostly 46.2 µM), hits mostly inhibitors; also: nearly all actives have a fitted effect of over 55% in size
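Chicken DT40 Tdp1-/- cells complemented with human TDP1, 400 cells/well, exposed to compounds plus 20 nM camptothecin for at least 48 h at 37 C; viability read as ATP content by CellTiter-Glo luminescence.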
RORg inh = inhibitors of mouse ROR gamma transcriptional activity; P51450; Drosophila S2 Gal4-RORgamma UAS-luciferase reporter, 20 h; Potency, µM (series often up to 53.6 µM), actives largely listed as inhibitors; hit rate 5.4% among 310,000; AID 2551; also: nearly all actives have a fitted effect of over 60% in size
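A Gal4/UAS one-hybrid system in insect cells: metallothionein-promoter Gal4–ROR gamma fusion plus Photinus luciferase reporter. Copper sulfate 700 uM final, 20 hr ambient incubation, luminescent detection after 10 min with reagent.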
TDP1 block = blocks human tyrosyl-DNA phosphodiesterase 1. hit rate 0.28% among 350,000. recombinant TDP1, AlphaScreen DNA substrate cleavage. Q9NUW8. Potency, µM (top dose mostly 130 µM), hits mostly inhibitors; also: nearly all actives have a fitted effect of over 40% in size
Target sequence (Q9NUW8 whole entry, looked up): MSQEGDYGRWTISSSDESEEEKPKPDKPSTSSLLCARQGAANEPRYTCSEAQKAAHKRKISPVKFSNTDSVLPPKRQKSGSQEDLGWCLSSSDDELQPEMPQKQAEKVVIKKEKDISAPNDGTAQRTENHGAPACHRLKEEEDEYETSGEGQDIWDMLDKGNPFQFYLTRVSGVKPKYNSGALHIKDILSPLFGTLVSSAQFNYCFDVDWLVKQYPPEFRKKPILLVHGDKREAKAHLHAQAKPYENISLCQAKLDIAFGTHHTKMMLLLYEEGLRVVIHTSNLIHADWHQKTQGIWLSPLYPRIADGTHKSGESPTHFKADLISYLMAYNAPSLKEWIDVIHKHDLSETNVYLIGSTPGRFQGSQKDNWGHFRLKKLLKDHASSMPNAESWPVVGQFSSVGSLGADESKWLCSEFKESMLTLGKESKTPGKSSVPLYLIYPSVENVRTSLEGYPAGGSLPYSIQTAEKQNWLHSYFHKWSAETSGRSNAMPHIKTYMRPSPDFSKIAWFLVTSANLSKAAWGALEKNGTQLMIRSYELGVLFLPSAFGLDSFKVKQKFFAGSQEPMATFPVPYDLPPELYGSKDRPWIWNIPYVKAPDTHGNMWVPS
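Recombinant human Tdp1 (E. coli-expressed, 1 nM final) preincubated with compounds 15 min at room temperature, then 5'-biotin/3'-phosphotyrosine-FITC DNA substrate (15 nM final) added for 5 min. AlphaScreen beads (10 ug/ml final) added 10 min; cleavage lowers signal.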
VP16 counter = Gal4-VP16 reporter inhibition counter-screen. Drosophila S2 Gal4-VP16 UAS-luciferase, luminescence, 20 h. hit rate 3.5% among 310,000. Potency, µM (series often up to 53.6 µM), hits mostly inhibitors;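 also: Gal4-VP16 expression switched on by copper sulfate through the metallothionein promoter; nearly all actives have a fitted effect of over 50% in size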
Hits are given with their value; n = inactive; u = inconclusive; x = no result shown; [ ] = another dose, or the depositor's remark. Only some compounds are listed: those with a hit (about 19% of all), similar ones and a draw of the others. Calls follow the shape of the dose curve; as a rule, active = well fitted curve in the direction sought with a large enough effect; inconclusive = small, poorly fitted or top-dose-only effect, or another doubt; inactive = no such curve, though single readings can be large; an effect the other way counts as inactive or inconclusive.

SMILES	TDP1 cell noCPT	TDP1 cell CPT	RORg inh	TDP1 block	VP16 counter
CCOC(=O)Cc1csc(NC(=O)c2cc(OC)cc(OC)c2)n1	n	n	u	n	n
CCOc1ccc2c(c1)c(=O)c(C(=O)c1ccc3c(c1)OCO3)cn2Cc1cccc(F)c1	23.1µM	u	x	n	x
Cc1ccc(S(=O)(=O)N2[C@H](CC(=O)OCc3ccccc3)OC[C@@H]2C(C)C)cc1	23µM	21µM	x	x	x
O=C(O)CCc1nn2c3ccccc3nc2n(-c2ccccc2)c1=O	n	n	11µM	n	n
Cc1ccc(-n2c(SCC(=O)NC3CCS(=O)(=O)C3)nc3ccccc3c2=O)c(C)c1 (centres undefined)	16.4µM	u	x	x	x
Cc1ccc2[nH]c(=O)c(NC(N)=S)nc2c1	n	n	11.2µM	n	u
Cc1ccc(CNC(=O)CS(=O)(=O)Cc2nc(-c3ccccc3F)oc2C)cc1	u	n	n	x	n
Brc1cccc(OCCCNC2CCCC2)c1	21µM	u	n	x	n
CN1C(=O)C(C)(C)c2cc(S(=O)(=O)NCC3CCC(C(=O)NCc4ccccc4)CC3)ccc21 (centres undefined)	16µM	u	n	x	n
C=C(C)C(=O)Nc1cccc(C2=NOC3(C2)C[C@@H](C(N)=O)N(C(=O)/C=C/C=C/C)C3)c1 (some centres undefined)	n	n	n	35µM	n
CCCCN(CC)CCNC(=O)c1cc2c(=O)[nH]c3ccccc3c2s1	u	u	n	x	n
CCn1c(SC(C)C(=O)Nc2ccc(C)cc2)nnc1-c1ccccc1 (centres undefined)	n	n	x	x	x
Clc1ccc(CSc2nnc(-c3ccccn3)n2Cc2cccs2)cc1Cl	18µM	u	x	x	x
Cc1cc(N2CCN(c3cccc(C(F)(F)F)c3)CC2)n2ncnc2n1	23µM	u	n	n	n
C=CC(COCc1ccccc1)N(Cc1ccc(OC)cc1)S(=O)(=O)c1ccccc1Br (centres undefined)	u	u	u	n	n
CCOC(=O)c1c(C)[nH]c(C(=O)COc2ccc3ccc(=O)oc3c2)c1C	n	u	x	22.4µM	x
COc1ccccc1NC(=O)CCSc1nnc(-c2ccco2)o1	n	n	n	n	n
O=C(On1c(-c2ccccc2)nc2ccccc2c1=O)c1ccco1	23µM	23µM	11µM	n	u
Cc1cc(C)nc(Nc2n[nH]c(-c3ccccc3Cl)n2)n1	n	n	u	n	n
CCC(C)NC(=O)C1c2cc(OC)c(OC)cc2C(=O)N(C)C1c1ccc(OC)cc1 (centres undefined)	n	n	n	n	n
O=C(NNC1=C(C(=O)C(F)(F)F)CCC1)c1ccccc1Cl	1µM	1.3µM	5.6µM	n	6.3µM
O=S(=O)(Nc1nccs1)c1cc(Cl)ccc1Cl	n	n	n	n	n
CCOC(=O)c1cc(-c2ccccc2)n(CCC(=O)NC2CCCCC2)c1C	13µM	u	x	x	x
COc1cc(-c2nnc(NC(=O)CS(=O)(=O)c3ccc(F)cc3)o2)cc(OC)c1OC	n	n	x	n	x
CCOc1ccc(-c2nnc(SCc3nnc(-c4ccccc4)o3)n2-c2ccccc2F)cc1	23µM	16µM	n	n	n
SMILES	TDP1 cell noCPT	TDP1 cell CPT	RORg inh	TDP1 block	VP16 counter
COc1cc(OC)c2cc(-c3ccncc3)cnc2c1	27µM	24µM	n	n	n
CCSc1nc(COC(=O)NC)c(COC(=O)NC)n1C	5.2µM	2.3µM	x	x	x
Cc1cccc2c1-c1sc(C(=O)Nc3nccs3)cc1CO2	u	u	4.5µM	n	5.6µM
O=C(Nc1nnc([C@@H]2O[C@H](CO)[C@@H](O)[C@H]2O)s1)Nc1cccc2c1CCCC2	n	n	x	x	x
CC(=O)c1cccc(NC(=O)C2CCCN(C(=O)c3cnn(-c4ccccc4)c3-n3cccc3)C2)c1 (centres undefined)	u	u	x	n	x
CC(C)Oc1nc(-c2ccccc2Cl)nc2ccccc12	15µM	u	n	n	n
CC(NC(=O)CN(C)Cc1nc2ccccc2c(=O)[nH]1)c1ccccc1 (centres undefined)	n	n	n	n	n
CC(=O)c1ccc(NC(=O)Cn2c(=O)nc(-c3ccccc3)c3ccccc32)cc1	n	n	x	n	x
Cc1ccc(S(=O)(=O)Nc2ccc(OCC(=O)N3CCOCC3)cc2)c(C)c1NS(C)(=O)=O	n	n	n	n	n
Cc1cc(C)c(C#N)c(SCC(=O)N2CCCCC2)n1	n	n	n	n	n
O=C(C1CCN(Cc2ccc(F)cc2)CC1)N(CCO)Cc1ccccc1	n	n	n	n	n
CSc1ccc(CCNC(=O)c2ccc(CS(=O)(=O)c3ccc(Br)cc3)o2)cc1	21µM	23µM	x	n	x
CC(C)c1ccc(C(=O)COC(=O)C(O)c2ccccc2)cc1 (centres undefined)	n	n	x	n	x
CCOC(=O)C1CCN(C(=O)c2cc3c(s2)-c2ccccc2OC3)CC1	u	15µM	n	x	u
CCOC(=O)c1cc(-c2ccc(F)cc2)n(CC(=O)NC2CCCCC2)c1C	u	n	x	n	x
CC(C)C1=NN(C(=O)c2ccccc2)C(O)(C(C)(C)C)C1 (centres undefined)	6.5µM	u	4.5µM	n	u
CCOc1ccccc1N1CCN(C(=O)c2cc(C)oc2C)CC1	23µM	18µM	n	n	n
CCC(=O)N1CCc2cc(Br)cc(S(=O)(=O)N3CCCC(C(=O)N(C)c4ccc(Br)cc4)C3)c21 (centres undefined)	u	18.4µM	x	n	x
O=C(c1ccc(-c2ccc(Cl)cc2)o1)N1CCN(c2ccc([N+](=O)[O-])cc2Cl)CC1	2.59µM	5.17µM	u	n	n[0.365 µM]
O=c1[nH]c(N/N=C/c2ccccc2)nc2ccccc12	u	n	n	n	u
CCOc1cc(C(=O)Nc2ccccc2F)cc(Br)c1OCC	u	21µM	n	n	n
CCCc1cc(=O)[nH]c(SCC(=O)N(C)C2CCS(=O)(=O)C2)n1 (centres undefined)	n	n	n	n	n
COc1ccc(CNc2nc(NCc3ccc(OC)cc3)n(C(=O)c3ccncc3)n2)cc1	n	n	n	x	n
CC(=O)c1cccc(NC(=O)C(C)OC(=O)c2ccc(S(C)(=O)=O)c([N+](=O)[O-])c2)c1 (centres undefined)	3.2µM	2.2µM	x	n	x
CC(C)N(Cc1ccccc1)C(=O)COC(=O)c1cc(S(=O)(=O)N(C)C)ccc1N1CCCC1	14.6µM	23.1µM	x	n	x
SMILES	TDP1 cell noCPT	TDP1 cell CPT	RORg inh	TDP1 block	VP16 counter
CCCCCCOC(=O)c1ccc(OC(=O)c2cccnc2)cc1	n	n	n	n	n
S=C(c1ccc(-c2ccc(Cl)cc2)o1)N1CCCCC1	u	u	u	n	u
COC(=O)c1c(C)[nH]c(C(=O)C(C)OC(=O)c2ccco2)c1C (centres undefined)	u	n	x	n	x
CN1CCN(C(=S)c2cn(Cc3ccccc3F)c3ccccc23)CC1	u	u	11µM	n	n
O=C(/C=C/Nc1ccc(Br)cc1F)c1ccccc1	n	n	3.98µM	n	5.62µM
N#CCCN1CCN(S(=O)(=O)c2ccc(S(=O)(=O)N3CCOCC3)cc2)CC1	n	n	n	n	n
